Tests used:
Test in all cases: PBM binding z-score (relative to random genomic background probes); higher = stronger binding; sequences stand for … in GC…GCGATTGACAGCGTAGAATGAAGG
[1] = tested on: FXR:RXRa (NR concentration 270 nM, RXRa partner concentration 90 nM)
Summary of the method: (§1)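 Custom Agilent 4×180K protein-binding microarrays carried double-stranded probes, each with a 34-nt variable region. These regions held direct-repeat seeds, single-nucleotide variants, half-site ablations and random human genomic background sequences. Ligand-free nuclear receptor dimers were incubated on the arrays for 1 h, antibodies against each partner (one per run) detected binding, and scanned fluorescence was regression-normalized. Binding z-scores take the random background probes as reference.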

[2] = tested on: LXRa:RXRa (NR concentration 270 nM, RXRa partner concentration 90 nM)
Summary of the method: as §1

[3] = tested on: LXRa homodimer (NR concentration 270 nM)
Summary of the method: as §1

[4] = tested on: LXRb:RXRa (NR concentration 270 nM, RXRa partner concentration 90 nM)
Summary of the method: as §1

[5] = tested on: LXRb homodimer (NR concentration 270 nM)
Summary of the method: as §1

[6] = tested on: PPARa:RXRa (NR concentration 270 nM, RXRa partner concentration 90 nM)
Summary of the method: as §1

[7] = tested on: PPARg:RXRa (NR concentration 180 nM, RXRa partner concentration 90 nM)
Summary of the method: as §1

[8] = tested on: PPARg:RXRa 270nM:90nM, anti-RXR (NR concentration 270 nM, RXRa partner concentration 90 nM)
Summary of the method: as §1

[9] = tested on: PPARg:RXRa 30nM:10nM, anti-RXR (NR concentration 30 nM, RXRa partner concentration 10 nM)
Summary of the method: as §1

[10] = tested on: PPARg:RXRa 90nM:30nM, anti-RXR (NR concentration 90 nM, RXRa partner concentration 30 nM)
Summary of the method: as §1

[11] = tested on: PPARg:RXRa DBDmut IVT, anti-RXR (DBD mutation: RXRa K156A/R161A, NR concentration 270 nM, RXRa partner concentration 90 nM)
Summary of the method: as §1

[12] = tested on: PPARg:RXRa IVT, anti-PPARg (NR concentration 270 nM, RXRa partner concentration 90 nM)
Summary of the method: as §1

[13] = tested on: PPARg DBDmut:RXRa IVT, anti-PPARg (DBD mutation: PPARg1 K132A/R137A, NR concentration 270 nM, RXRa partner concentration 90 nM)
Summary of the method: as §1

[14] = tested on: PPARg DBDmut IVT, anti-PPARg (DBD mutation: PPARg1 K132A/R137A, NR concentration 270 nM)
Summary of the method: as §1

[15] = tested on: PPARg homodimer (NR concentration 180 nM)
Summary of the method: as §1

[16] = tested on: PXR:RXRa (NR concentration 270 nM, RXRa partner concentration 90 nM)
Summary of the method: as §1

[17] = tested on: PXR homodimer (NR concentration 270 nM)
Summary of the method: as §1

[18] = tested on: RARa:RXR (NR concentration 270 nM, RXRa partner concentration 90 nM)
Summary of the method: as §1

[19] = tested on: RARa homodimer (NR concentration 270 nM)
Summary of the method: as §1

[20] = tested on: RARb:RXRa (NR concentration 270 nM, RXRa partner concentration 90 nM)
Summary of the method: as §1

Row | Sequence | PBM binding z-score [1] | PBM binding z-score [2] | PBM binding z-score [3] | PBM binding z-score [4] | PBM binding z-score [5] | PBM binding z-score [6] | PBM binding z-score [7] | PBM binding z-score [8] | PBM binding z-score [9] | PBM binding z-score [10] | PBM binding z-score [11] | PBM binding z-score [12] | PBM binding z-score [13] | PBM binding z-score [14] | PBM binding z-score [15] | PBM binding z-score [16] | PBM binding z-score [17] | PBM binding z-score [18] | PBM binding z-score [19] | PBM binding z-score [20]
1 | CGAACTAGGTCAAGGTCAAAGTCGGTTTGTGCCA | 6.55 | 5.52 | 3.7 | 4.39 | 1.14 | 5.86 | 9.77 | 7.93 | 6.78 | 8.09 | 8.45 | 8.59 | 3.32 | 1.2 | 4.39 | 5.28 | 2.59 | 5.41 | 1.57 | 4.93
2 | TCATAAAGGTAAATGCTAGGTGAAAGTCCGATCT | 1.41 | 1.31 | 0.158 | 0.935 | -0.29 | 1.55 | 0.57 | 2.52 | 4.21 | 3.45 | 3.32 | 1.59 | 0.692 | 0.518 | 1.01 | 0.647 | 0.218 | 1.36 | 0.932 | 1.04
3 | CCTATTAGTTGACCATAAGGTCAACCGAAGCTCG | 4.88 | 4 | 3.35 | 3.83 | 1.73 | 4.06 | 1.48 | 3.02 | 1.42 | 2.61 | 1.02 | 2.48 | 2.56 | 1.37 | 4.93 | 4.62 | 2.57 | 5.3 | 3.95 | 3.72
4 | GCTAGTTGGTCAGTAAAAGGTCTCACACCGGTCG | -0.182 | -0.0505 | -0.00726 | -0.0991 | -0.275 | 0.0782 | 0.203 | 0.834 | -0.473 | 0.379 | 0.501 | 0.748 | 0.0123 | -0.176 | 0.542 | -0.0714 | 0.00189 | 0.298 | -0.00415 | 1.19
5 | CAGCCTAGGTCAGGGCCAGTACAGGAGGAACGTT | 1.53 | 0.993 | -0.276 | 0.431 | -1.11 | 2.09 | 0.833 | 0.908 | -0.375 | 0.307 | 1.35 | 1.58 | -0.899 | -1.34 | 0.93 | 0.659 | -0.209 | 1.03 | -0.614 | 3.42
6 | ATATGTAGGTTACATCCGGGTCACTCAGGCTATG | 2.08 | 3.86 | 1.09 | 2.75 | 0.682 | 4.31 | 6.07 | 5.17 | 2.68 | 4.31 | 7.65 | 7.47 | 3.76 | 3.51 | 2.34 | 3.29 | 1.26 | 3.74 | 0.95 | 2.41
7 | CGTCAAAGTTCAACTAACGTAACGTAAAGCACGC | 6.21 | 5.98 | 3.62 | 4.08 | 2.43 | 4.99 | 4.65 | 5.21 | 2.17 | 4.04 | 0.504 | 1.8 | 1.16 | 1.48 | 3.23 | 4.55 | 3.33 | 3.3 | 1.91 | 5.14
8 | TAGCCTAGGTCATATCGGGCCAGTATACGCTATA | 4.12 | 3.82 | 0.583 | 2.59 | 0.744 | 3.14 | 1.53 | 1.61 | 0.227 | 0.981 | 1.18 | 2.19 | 0.112 | 0.0699 | 0.54 | 2.18 | 0.0831 | 1.92 | -0.618 | 3.37
9 | ACAGACAGGTGATTAAGGTAACTCAGGCTATCAT | 0.396 | 0.0407 | -0.11 | -0.0714 | -0.205 | 0.176 | 0.468 | 0.0075 | 0.0784 | 0.0739 | 0.239 | 0.557 | 0.291 | -0.545 | 0.126 | 0.164 | 0.294 | 1.23 | 0.587 | 0.35
10 | CCGACTGGCGCAAAGGTTACCATACTCAGTACGA | 0.725 | 1.29 | -0.0542 | 1.78 | -0.938 | 3.45 | 5.96 | 6.74 | 4.81 | 6.59 | 0.771 | 2.5 | -1.09 | -0.747 | 0.747 | 1.7 | -0.233 | 2.04 | -0.0622 | 1.75
11 | AAAGACAGGTGATGAAGGTAACTCAGGCTATCAT | -0.191 | -0.0472 | 0.0332 | 0.0714 | -0.0721 | 0.593 | 0.785 | 0.567 | 0.567 | 0.473 | 0.0134 | 0.744 | 0.665 | -0.142 | 0.408 | 0.0948 | 0.956 | 0.223 | 1 | 0.438
12 | TCATATCGGTAAATGCTAGGTGAAAGTCCGATCT | 0.228 | 0.361 | 0.17 | 0.39 | 0.0158 | 0.778 | 0.243 | 2.06 | 3.69 | 2.84 | 1.8 | 1.17 | 0.763 | 0.728 | 0.249 | 0.387 | -0.111 | 0.463 | -0.336 | 0.381
13 | CCTTACGGGTCAAGGTTATAGCTCGGGTGGTACG | 5.6 | 3.71 | 0.385 | 3.06 | 0.274 | 5.04 | 4.42 | 4.35 | 1.57 | 3.44 | 2.32 | 3.66 | 0.883 | -0.415 | 1.91 | 3.16 | 0.16 | 3.72 | 0.652 | 4.12

Reference: the supplement of paper PMC6555819
